Data as given in PubChem BioAssay.
Unmarked numbers belong to inactive results.

Experiment: MM1S myeloma cell viability, profiling panel, resazurin fluorescence, basal, 24 h, PK04 Diversity Set (AID 1174);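 note: MM1S multiple myeloma cell line; test concentration not given here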
Details: higher = more signal, called active from +8 up or from −8 down

SMILES	z-score
COc1ccc(COC(=O)NN=C2C[C@@H](O)[C@@H](O)[C@@H]3[C@@H]4C(=O)N(Cc5ccccc5)C(=O)[C@@H]4CC[C@@H]23)cc1	0.259
O=C1C=C[C@@H](O)[C@@H]2[C@@H]3C(=O)N(Cc4ccccc4)C(=O)[C@@H]3CC[C@@H]12	0.183
CCCC[C@H]1CN2[C@@H](CC[C@@H](C)[C@@H]2c2ccc(Br)cc2)C(=O)O1	1.05
COc1ccc(O[C@H]2C=C[C@@H](C#Cc3ccccc3)O[C@@H]2CO)cc1	-1.24
O=C(NCCC[N+]1=CC=NC1c1ccccc1)N1CCCc2nc(-c3ccc(Br)cc3)ccc21 (stereo unspecified)	-1.04
C[C@H]1CC[C@@H](C(=O)O)N[C@@H]1c1ccc(C#Cc2ccccc2)cc1	-0.477
CC(C)CN1CCc2nc(-c3ccccc3)c3c(c2C1)CO[C@@H](C)C3	1.21
COc1ccc(COC(=O)NN=C2C[C@@H](O)[C@@H](O)[C@@H]3[C@@H]4C(=O)N(Cc5ccc6c(c5)OCO6)C(=O)[C@@H]4CC[C@H]23)cc1	-0.0139
COC(=O)C(C(=O)OC)C1CCCC(=O)C1 (stereo unspecified)	-1.14
CC(C)[C@@H](OCc1ccccc1)[C@H](C)C=NOC[C@@H](O)[C@H]1O[C@@H]2OC(C)(C)O[C@@H]2[C@H]1O	-0.587
CCc1cc2c(nc1CC)CCN(CCC(C)=NO[C@@H]1O[C@H](COC(C)=O)[C@@H](OC(C)=O)[C@H](OC(C)=O)[C@H]1OC(C)=O)C2	0.164
COC(=O)[C@H](C)NC(=O)CCC1CC(OC(=O)NCCc2ccc(F)cc2)CC2(CCCC(COC(=O)NCCc3ccccc3OC)O2)O1 (stereo partly specified)	0.173
CCOC(=O)[C@H](CC(C)C)NC(=O)CCC1CC(OC(=O)NCc2ccc3c(c2)OCO3)CC2(CCCC(COC(=O)NCCc3ccc(Cl)cc3)O2)O1 (stereo partly specified)	0.984
CC(CCN1CCc2nc(-c3ccccc3)c(-c3ccccc3)cc2C1)=NOC(C)CN1CCCc2nc(C)c(C)cc21 (stereo unspecified)	-0.877
O=C1[C@H]2[C@H]3[C@H](O)[C@H](O)CC(=NO[C@@H]4O[C@H](CO)[C@@H](O)[C@H](O)[C@H]4O)[C@@H]3CC[C@H]2C(=O)N1C[C@@H]1CCCO1	-0.589
COc1ccc(O[C@H]2C=C[C@@H](c3ccccc3)O[C@@H]2COC(=O)CCC(C)=NOC[C@@H](O)COCc2ccco2)cc1	-1.11
CC(C)=CCCC(C)=CCON=C1C[C@@H](O)[C@@H](O)[C@@H]2[C@@H]3C(=O)N(c4cccc(Oc5ccccc5)c4)C(=O)[C@@H]3CC[C@H]12	0.674
CO[C@@H]1C=CCC(=O)N[C@@H](C)C(=O)OC[C@@H](NS(=O)(=O)c2ccc(C)cc2)[C@H](C)C=CCC(=O)OC[C@H]1C	-0.0213

SMILES	z-score
COc1ccc(COC(=O)NN=C2C[C@@H](O)[C@@H](O)[C@@H]3[C@@H]4C(=O)N(c5cccc(Oc6ccccc6)c5)C(=O)[C@@H]4CC[C@H]23)cc1	-0.341
CCOC(=O)CCN1C(=O)[C@H]2[C@H]3[C@H](O)[C@H](O)CC(=NNC(=O)OCc4ccccc4)[C@H]3CC[C@H]2C1=O	-0.364
CO[C@@H](C(C)C)[C@@H](C)C1OC(=O)CC1O (stereo partly specified)	-0.766
CCN1C(=O)[C@H]2[C@H]3[C@H](O)[C@H](O)CC(=NO[C@H](C)c4cn([C@@H]5COC[C@H]5O)nn4)[C@@H]3CC[C@H]2C1=O	-0.917
CCOC(=O)[C@H](CC(C)C)NC(=O)CCC1CC(OC(=O)NCCc2ccc(F)cc2)CC2(CCCC(COC(=O)NCc3cccc(C(F)(F)F)c3)O2)O1 (stereo partly specified)	0.0492
O=C1CCCC=C1C(O)C1CCCCC1 (stereo unspecified)	-0.254
COc1ccc(COC(=O)NN=C2C[C@@H](O)[C@@H](O)[C@@H]3[C@@H]4C(=O)N(C5CCCCC5)C(=O)[C@@H]4CC[C@@H]23)cc1	-0.489
O=C1C2=CC[C@H]3C(=O)N(C4CCCCC4)C(=O)[C@H]3[C@H]2[C@H](O)[C@@H]2O[C@H]12	-7.88
O=C1C[C@@H](O)[C@@H](O)[C@@H]2[C@@H]3C(=O)N(C4CCCCC4)C(=O)[C@@H]3CC[C@@H]12	-0.262
C=CC[C@@H]1C=C[C@H](ON=CC[C@@H]2C=C[C@H](OC(C)=O)[C@@H](COC(C)=O)O2)[C@@H](CO)O1	-1.23
CC(CCC(=O)OC[C@H]1O[C@H](C#Cc2ccccc2)C=C[C@@H]1Oc1ccc(C)cc1)=NO[C@H](C)c1cn([C@@H]2COC[C@H]2O)nn1	-1.7
COC(=O)[C@@H]1CC[C@H](C)[C@@H](c2ccc(C)cc2)N1C(=O)c1ccc(C=NOC[C@@H](O)[C@H]2O[C@@H]3OC(C)(C)O[C@@H]3[C@H]2O)cc1	-1.05
C=CC[C@@H]1C=C[C@H](Oc2ccc(C)cc2)[C@@H](COC(=O)NCc2cccc3ccccc23)O1	0.841
CCOC(=O)[C@H](CC(C)C)NC(=O)CCC1CC(OC(=O)NCc2ccc3c(c2)OCO3)CC2(CCCC(COC(=O)NCCC(C)C)O2)O1 (stereo partly specified)	1.03
CCOC(=O)CCN1C(=O)[C@H]2[C@H]3[C@H](O)[C@H](O)CC(=NO[C@@H]4O[C@H](CO)[C@@H](O)[C@H](O)[C@H]4O)[C@@H]3CC[C@H]2C1=O	-0.481
COC(=O)[C@H](C)NC(=O)CCC1CC(OC(=O)NCc2ccc3c(c2)OCO3)CC2(CCCC(COC(=O)NCCCN3CCCC3=O)O2)O1 (stereo partly specified)	-0.0358
Cc1ccc(S(=O)(=O)N[C@@H]2COC(=O)CC=C[C@@H](C)[C@H](NS(=O)(=O)c3ccc(C)cc3)COC(=O)[C@H](C)NC(=O)CC=C[C@H]2C)cc1	0.341
CCOC(=O)[C@H](CC(C)C)NC(=O)CCC1CC(OC(=O)NCc2ccc3c(c2)OCO3)CC2(CCCC(COC(=O)NCCOC)O2)O1 (stereo partly specified)	0.982
